ELG1 repair inh – qHTS screen for small molecules that inhibit ELG1-dependent DNA repair in human embryonic kidney (HEK293T) cells expressing luciferase-tagged ELG1 | HEK293T ELG1-luciferase reporter, luminescence, 16 h; DNA damage induced by 5-fluorouridine | Potency, µM (titrated, usually from 46.1 µM), for inactives: at the top dose activity change, negative = inhibition, most hits filed as inhibitors | 2.3% of 330,000 active; also: % is scaled to controls: 0 for no effect and ±100 for the full control effect; nearly all actives have a fitted effect of over 55% in size
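Step one: seed 2,000 cells per well. Step two: pin-transfer compound or DMSO alongside 5-fluorouridine. Step three: incubate 16 hr, 37 °C, 5% CO2. Step four: add ONE-Glo, wait 30 min, read luminescence.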
KB-3-1 cytotox – qHTS assay for MDR1-selective chemotherapeutics: Primary screen using the parental adenocarcinoma cell KB-3-1; Potency, µM (doses to about 46.1 µM), hits mostly cytotoxic; KB-3-1 viability, CellTiter-Glo ATP luminescence, 72 h; 1.4% of 400,000 active; also: % is scaled to controls: 0 for no effect and ±100 for the full control effect; nearly all actives have a fitted effect of over 60% in size
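Screening of KB-3-1 cells (DMEM, 10% FBS, phenol-red free) ran from lowest to highest compound concentration; after 72 h at 37 °C viability was read luminescently and curves fitted.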
SW480 rereplic – A quantitative high throughput screen for small molecules that induce DNA re-replication in SW480 colon adenocarcinoma cells | SW480 DNA re-replication, Hoechst DNA content imaging, 48 h | Potency, µM (titrated, usually from 46.1 µM), for the others: at the highest dose re-replication activation, most hits filed as activators | 1.8% of 340,000 active; also: % of control where 0% means no effect; nearly all actives have a fitted effect of over 55% in size
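Hoechst fluorescence of nuclei (405 nm excitation, 500-530 nm emission) measured by plate-scanning imager after 48 hr compound exposure at 37 C; re-replication scored as increased number of nuclei with elevated intensity.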
KB-V1 MDR tox – qHTS assay for MDR1-selective chemotherapeutics: Primary screen using the drug-selected MDR subline cells KB-V1; Potency, µM (highest dose often 46.1 µM), usual class: cytotoxic; AID 1347076, 2019; 3.4% of 400,000 active; KB-V1 MDR cells viability, CellTiter-Glo, 72 h; also: % is scaled to controls: 0 for no effect and ±100 for the full control effect; nearly all actives have a fitted effect of over 60% in size
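Cytotoxicity via CellTiter-Glo luminescence after 72 h compound exposure at 37 degrees C. Cells: drug-selected KB-V1 line, DMEM phenol-red free plus 10% FBS. Compounds tested at multiple concentrations; normalized data fitted to concentration-effect curves.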
MCF10A rerep – A quantitative high throughput screen for small molecules that induce DNA re-replication in MCF 10a normal breast cells; AID 624296, 2012; MCF 10A DNA re-replication, Hoechst nuclear intensity, 48 h; 2.9% of 350,000 active; Potency, µM (doses to about 46.1 µM), without a hit: at the top dose activity, positive = re-replication, hits mostly activators; also: % of control where 0% means no effect; nearly all actives have a fitted effect of over 50% in size
An asterisk follows results filed as active; i = inactive; ? = inconclusive; . = no result shown; ! = a repeat was not active. Compounds with a hit are over-represented: about 8.2% of the library has one in this group of screens. Calls follow the shape of the dose curve; as a rule, active = well fitted curve in the direction sought with a large enough effect; inconclusive = small, poorly fitted or top-dose-only effect, or another doubt; inactive = no such curve, though single readings can be large; an effect the other way counts as inactive or inconclusive. Potency is read from the fitted curve at half-maximal effect.

SMILES | ELG1 repair inh | KB-3-1 cytotox | SW480 rereplic | KB-V1 MDR tox | MCF10A rerep
Cc1ccccc1OCC(=O)NNC(=O)Nc1ccc(Cl)cc1 | 3% | 4.1µM* | ? | 5.2µM* | 3.7µM*
Oc1ccc(Nc2ncnc3c2oc2ccccc23)cc1 | ? | i | 6% | i | 21%
COCCN(CCOC)S(=O)(=O)c1ccc(C(=O)Nc2nnc(C3CC3)o2)cc1 | 7% | i | 4% | ? | ?
Cc1ncc(CO)c(/C=N/NC(=S)Nc2ccc(C(C)C)cc2)c1O | ? | ? | 2.9µM* | i | 20%
Cc1c(Cl)cccc1Nc1nc(N)nc(CSCCO)n1 | 6% | i | -7% | i | -3%
CC(O)CNCCCOc1ccc(Cl)cc1C(C)(C)C (stereo unspecified) | 0% | ? | -17% | 21µM* | 11%
O=C(Nc1ccc(Cl)cc1)Nc1cccc2nsnc12 | ? | i | ? | i | 18µM*
Cc1cc(=O)n2[nH]cc(-c3ccccc3)c2n1 | -7% | i | -61% | i | 6%
O=C1c2ccccc2C(=O)N1CCSC(=S)N1CCOCC1 | ? | i | -2% | i | 0%
COc1cc(C(=O)Nc2nc(C)c(Cc3ccc4c(c3)OCO4)s2)cc(OC)c1OC | ? | i | 5.8µM* | 1.5µM* | 2.6µM*
COc1cccc(NC(=O)N(C)C[C@H]2OCc3cn(nn3)CCCC(=O)N([C@@H](C)CO)C[C@@H]2C)c1 | . | i | . | ? | .
COc1ccc(CC(=O)Nc2ccc(S(=O)(=O)NC(C)C)cc2)cc1 | 2% | i | -8% | 16µM* | 0%
COc1ccc(C(C(=O)NC(C)(C)C)N(C(=O)CCC(=O)Nc2cc(C)on2)c2cccc(C)c2C)cc1 (stereo unspecified) | -19% | i | 0% | ? | 4%
O=C(Nc1nn(Cc2ccc(Cl)cc2)cc1Br)c1ccc(COc2ccccc2Cl)o1 | 18µM* | ? | -9% | 16µM* | -1%
Cc1cccc(NC(=O)C2CCCN(S(=O)(=O)c3ccc4c(c3)oc(=O)n4C)C2)c1C (stereo unspecified) | . | i | . | i | .
O=C(NNS(=O)(=O)c1ccc(F)cc1)c1ccccc1F | 7% | i | 18µM* | i | -1%
COc1cc(Cl)c(C)cc1NC(=O)Cn1ncc2c([nH]c3ccccc32)c1=O | . | i | . | i | .
Cc1[nH]c2c(ccc3cccnc32)c1C | 15µM* | i | -25% | i | 4%
CCc1ccc2[nH]c(=O)c(CN(Cc3ccccc3)Cc3nnnn3Cc3ccccc3)cc2c1 | . | i | . | i | .
O=C(C[n+]1cccc2cc(Cl)ccc21)c1ccc(I)cc1 | . | ? | . | i | .
COc1ccc(Oc2nc3c(c(=O)n(C)c(=O)n3C)n2Cc2ccccc2Cl)cc1 | . | i | . | i | .
CCCCCCn1cc(C(=O)O)c(=O)c2cc(F)c(N3CCN(C(=O)OCC)CC3)cc21 | 1% | i | -4% | 2.1µM* | 0%
O=S(=O)(N/N=C/c1cn(Cc2ccccc2)c2ccccc12)c1ccccc1 | ? | ? | 18% | 21µM* | ?
CCc1ccc2[nH]c(=O)c(CN(CCN(CC)CC)C(=S)NCc3ccco3)cc2c1 | -12% | 23µM* | -31% | ? | 6%
C/C(N)=C(/C#N)C(=O)COC(=O)c1cc(-c2ccc(Br)cc2)nc2ccccc12 | ? | ? | ? | 21µM*! | ?
COc1ccc(-c2sc3ccc(OC)cc3c2-c2ccc(OC)nc2)cc1 | ? | i | 10% | i | ?
CC(=O)Nc1cccc(-c2ccnc3c2CC(C)(C(=O)NCCC(F)(F)F)O3)c1 (stereo unspecified) | . | ? | . | i | .
Cc1ccc(Cl)cc1NC(=O)C1CCCN1S(=O)(=O)c1ccc(-c2ccc(=O)[nH]n2)s1 (stereo unspecified) | -26% | ? | 4µM* | i | ?
O=C(CNc1ccc2ccccc2c1)N/N=C/c1ccc([N+](=O)[O-])o1 | -16% | ? | ? | i | 2%
